The list is not random: actives were taken first. Their share in the collection is about 10%.
BAZ2B block = qHTS Assay for Inhibitors of BAZ2B; Bromodomain adjacent to zinc finger domain protein 2B (Homo sapiens), Q9UIF8; AlphaScreen BAZ2B-H3K14Ac peptide displacement; Potency, µM (highest dose often 114 µM), hits mostly inhibitors; 360,000 tested, 4.4% active; note: nearly all actives have a fitted effect of over 60% in size
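Compounds, titrated to a top concentration of 110 uM, were incubated 30 min at room temperature with preformed BAZ2B/acetyl-K14 H3 peptide complex (50 nM each). Proximity signal was measured by AlphaScreen after 20 min with beads.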
HP1b chromo inh = HTS for Inhibitors of HP1-beta Chromodomain Interactions with Methylated Histone Tails. Chromobox protein homolog 1 (Homo sapiens), P83916. AlphaScreen HP1-beta / biotin-H3K9me3 peptide binding. Potency, µM (doses to about 114 µM), usual class: inhibitors. 390,000 tested, 0.56% active. AID 540317, 2011; note: nearly all actives have a fitted effect of over 70% in size
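Compound inhibition of the preformed complex between 50 nM HP1-beta and 50 nM biotinylated H3K9me3 peptide was read by AlphaScreen. Buffer was PBS pH 7.4 with 0.01% Tween-20. Incubations ran 30 min at room temperature, with 10 ug/mL donor/acceptor beads.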
CtBP-E1A blk = qHTS Assay for Inhibitors of the CtBP/E1A Interaction. CtBP / adenovirus E1A interaction (AlphaScreen). AlphaScreen GST-E1A/His-CtBP binding, 1536-well; active compounds read low. activity change, % (no concentration beside the values). 340,000 tested, 0.49% active. AID 651724, 2012; in the data active = activity change below about -65%; inconclusive = mostly about -30% to -63%
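Homogeneous bead-based format: GST-tagged E1A captured on glutathione donor beads, His-tagged CtBP on nickel acceptor beads; compounds precede bead addition by 2 h at 37 °C.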
G9a inh = qHTS Assay for Inhibitors of Histone Lysine Methyltransferase G9a | Histone-lysine N-methyltransferase EHMT2 (Homo sapiens), Q96KQ7 | G9a H3K9 monomethylation, AlphaScreen, 2 h | Potency, µM (series often up to 102 µM), most hits filed as inhibitors | 350,000 tested, 8.8% active | AID 504332, 2011; note: nearly all actives have a fitted effect of over 75% in size
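Enzyme 20 nM + cpd, 15 min RT; add b-H3K9 pep 500 nM / SAM 20 uM; 2 h RT; anti-H3K9me1 Ab 0.5 ug/mL + SA donor / anti-rabbit acceptor beads 20 ug/mL each, 10 min; AlphaScreen read.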
JMJD2A Tudor inh = qHTS Assay for Inhibitors of JMJD2A-Tudor Domain; AlphaScreen JMJD2A-Tudor / H3K4me3 peptide binding; Lysine-specific demethylase 4A (Homo sapiens), O75164; 390,000 tested, 4.4% active; AID 504339, 2011; Potency, µM (top dose mostly 114 µM), actives largely listed as inhibitors; note: nearly all actives have a fitted effect of over 50% in size
Six1-Eya2 blk = qHTS Assay for Inhibitors of the Six1/Eya2 Interaction; 360,000 tested, 0.56% active; AlphaScreen GST-Six1/His-Eya2 binding, biochemical; active compounds read low; Homeobox protein SIX1 (Homo sapiens) + Protein phosphatase EYA2 (Homo sapiens), …; activity change, % (no concentration beside the values); in the data active = activity change below about -65%; inconclusive = mostly about -30% to -63%
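Six1/Eya2 binding was read as AlphaScreen signal after compounds were pinned into GST-Six1 plus His-tagged Eya2 (5X stock 250/500 nM) in pH 8.0 Tris/NaCl/TCEP buffer, beads added, then incubated 1 h, 37 C, dark.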
Hits are given with their value; i = inactive; ? = inconclusive; nt = no result given; [ ] = dose if it differs, or a comment. Unless noted, calls come from the whole dose curve; as a rule, active = well fitted inhibition curve with a large enough effect; inconclusive = small, poorly fitted or top-dose-only effect; inactive = no such curve, though single readings can be large or run the other way.

SMILES	BAZ2B block	HP1b chromo inh	CtBP-E1A blk	G9a inh	JMJD2A Tudor inh	Six1-Eya2 blk
Cc1ccc(S(N)(=O)=O)cc1NC(=O)c1ccc2c3c(cccc13)CC2	i	i	nt	i	i	i
CS(=O)(=O)n1nc(OC(=O)c2cc(Br)ccc2Cl)cc1N	i	i	nt	31.6µM	i	i
Cc1ccc(C(=O)N2N=C(c3ccccc3O)CC2c2ccccc2)cc1 (stereo not given)	i	i	i	i	i	i
CCn1c(SCC(=O)N/N=C/C=C\c2ccco2)nc2ccccc21	45µM	i	i	16µM	?	i
Cc1ccc(S(=O)(=O)Nc2ccc3c(c2)C(=O)c2ccccc2-3)cc1	nt	nt	i	nt	nt	i
CCCCCCCCCCCCCCCC[n+]1cccc2ccccc21	50µM	i	i	6.3µM	?	i
CN(C)c1ccc(/C=N/n2cnn(Cc3ccccc3Cl)c2=S)cc1	?	?	i	4.5µM	i	i
O=C1C(F)=CC(COC(c2ccccc2)(c2ccccc2)c2ccccc2)OC1n1cc(F)c(=O)[nH]c1=O (stereo not given)	nt	i	i	nt	50µM	i
O=[N+]([O-])c1ccc(Cl)cc1N1CCOCC1	i	i	i	i[0.501 µM]	i	i
Cc1ccc(C(=O)NCC(=O)OC(C)C(=O)Nc2ccccc2[N+](=O)[O-])s1 (stereo not given)	nt	i	i	nt	i	i
Cc1cccn2c(=O)c3cc(C(=O)NCCN4CCOCC4)c(=N)n(CCCN4CCOCC4)c3nc12	i	?	i	50.1µM	i	i
CCOC(=O)N1CCN(Cc2ccc3ccccc3c2)CC1	?	?	nt	nt	25µM	i
Cc1ccc(S(=O)(=O)N/N=C\c2ccc(C)o2)cc1	50µM	i	i	?	?	i
CC(C)(C)C(=O)C(Oc1ccc(Cl)cc1)n1ccnc1 (stereo not given)	nt	nt	nt	i	nt	nt
CC(C)N1C(=O)/C(=C\c2nc3ccccc3c(=O)n2-c2ccccc2)c2ccccc21	10µM	?	i	?	35µM	?
CCN1CCN(Cc2ccc(NC(=O)c3ccc(C)c(NC(=O)C(=O)c4c[nH]c5ccccc45)c3)cc2C(F)(F)F)CC1	13µM	?	i	50µM	40µM	i
CC(=O)Nc1ccc(NC(=O)CN2C(=O)CC(c3ccco3)Sc3ccccc32)cc1 (stereo not given)	i	i	nt	i	?	nt
CC(C)(CCC(=S)N1CCOCC1)C1CCCCC1	i	i	i	8.9µM	i	i
FC(F)(F)c1nc2cc3nc4ccccc4[nH]c3cc2n1	i	i	?	40µM	i	?
Cc1cccc(NC(=S)N2CCN(S(=O)(=O)c3ccccc3)CC2)c1	i	i	i	?	i	i
Cc1cc(C(c2ccc(C)o2)c2ccc(C)o2)c(O)c([N+](=O)[O-])c1	45µM	16µM	?	35µM	40µM	?
O=C(Nc1ccc(Oc2cccc(C(F)(F)F)c2)nc1)c1cccs1	i	i	i	nt	i	i
S=c1[nH]nc(CSCc2ccccc2Cl)n1-c1ccccc1	i	i	i	nt	i	i
CCCCCCCCCCCCCCCC(=O)OCC(COP(=O)(O)OCC[N+](C)(C)C)OC(=O)CCCCCCCCCCCCCCC (stereo not given)	nt	nt	nt	i[12.7 µM]	nt	nt
COc1cccc(C2/C(=C(/O)c3cnn(-c4ccccc4)c3C)C(=O)C(=O)N2CCN(C)C)c1OC (stereo not given)	?	i	i	14µM	i	i
SMILES	BAZ2B block	HP1b chromo inh	CtBP-E1A blk	G9a inh	JMJD2A Tudor inh	Six1-Eya2 blk
COc1ccccc1N1C(=O)C2C(c3ccccc3F)NN(C(=O)c3ccc(C)cc3)C2C1=O (stereo not given)	i	i	i	20µM	i	i
CNc1cc(C(=O)Nc2cccc(OCc3ccccc3)c2)ncn1	nt	nt	i	nt	nt	i
O=C(CN1CCCCC1)Nc1ccc(S(=O)(=O)N2CCCCCC2)cc1	i	i	i	?	i	i
O=C(NN=Cc1ccc(F)cc1)c1cccc(S(=O)(=O)N2CCCC2)c1	nt	i	i	nt	i	i
Cc1ccc(C)n1NC(=O)c1ccco1	i	i	i	40µM	i	i
COc1ccc(OC)c(C2C(C#N)=C(N)Oc3c2c(C)nn3-c2cccc(Cl)c2)c1 (stereo not given)	40µM	i	i	40µM	50µM	i
CCN1C(=O)[C@H]2[C@@H](c3ccc(OC)cc3)N[C@]3(CCCN(Cc4ccc(Br)cc4)C3=O)[C@H]2C1=O	nt	nt	i	nt	nt	i
O=S(=O)(Nc1nc2ccccc2nc1Cl)c1ccccc1	i	i	nt	39.8µM	i	i
O=C1c2cccc3c(O)ccc(c23)C(=O)N1c1ccc(Cl)cc1	i	i	i	45µM	i	i
CCOc1cc2[nH]c(=O)n(CCC(=O)N3CCN(c4cccc(Cl)c4)CC3)c(=O)c2cc1OCC	i	i	nt	i	i	nt
COCCN1CN(S(=O)(=O)c2cccc(Cl)c2)c2nc3ccccc3nc21	i	i	i	45µM	i	i
O=C1c2ccccc2C(=O)N1c1ccc(Cl)cc1	i	nt	nt	i	i	nt
N#C/C(=C\c1ccc(-c2ccc(Cl)c(C(=O)O)c2)o1)c1nc2ccccc2[nH]1	50.1µM	i	nt	i	?	nt
CCOC(=O)c1c(-c2ccc(C)cc2)csc1NC(=O)c1cc(=O)c2cc(C)cc(C)c2o1	i	?	nt	7.1µM	i	nt
Cn1c(=O)c2c(nc(SCC(=O)O)n2Cc2cc3c(cc2Cl)OCO3)n(C)c1=O	?	i	i	?	44.7µM	i
CC(=O)c1ccc(NC(=O)c2noc3c2CSc2ccccc2-3)cc1	i	i	nt	i	i	nt
COc1ccccc1CNC(=O)c1ccc(-c2ccccc2Cl)o1	?	i	nt	28.2µM	i	i
COc1ccccc1OCCCCN1CCN(C(c2ccccc2)c2ccccc2)CC1	?	?	i	i	?	i
